# Measured values taken from PubChem BioAssay (NCI).
# The panel holds about 79,000 compounds, 15% with a hit somewhere; the sample as a whole holds those more often. Unmarked numbers belong to inactive results. Activity calls are given as the source filed them. Rule as the data show it: active = growth inhibition above about 70%; inactive = the rest.
# Experiment: NCI Yeast Anticancer Drug Screen. Data for the wt1 strain (AID 149);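 also: 0% = growth of vehicle-treated wt1 cultures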
# Conditions: S. cerevisiae wt1 strain (SPY 50644) growth inhibition; at 1.2 µM; stronger effect = higher value
# Method in brief: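 Vehicle-normalised growth inhibition; strain wt1; compound exposure.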
row,Structure (SMILES),growth inhibition
1,CCC/C(Cl)=N\OC(=O)Nc1cccc(C(F)(F)F)c1,1%
2,[O-][n+]1c2ccc(O)cc2nc2ccc(Cl)cc21,4%
3,Clc1ccccc1C1OC1c1ccccc1Cl (stereo not drawn),-65%
4,c1ccc2c(c1)c1ncccc1c1nccnc21,-2%
5,CC(=O)Nc1ccc2c(c1)C(=Nc1ccc(C(=O)O)cc1)c1ccccc1-2,1%
6,COc1ccc(OC)c2cc3ccccc3cc12,-19%
7,COc1cc(C2c3cc4c(cc3OC(NNc3ccccc3)C2C)OCO4)cc(OC)c1OC (stereo not drawn),16%
8,O=C1c2cc([N+](=O)[O-])ccc2-c2cccc(F)c21,-1%
9,CCCCCCCCCCCC(=O)N(C)C,-15%
10,CCCCCCCCCCCC1=C(O)C(=O)C=C(O)C1=O,-4%
11,Cc1ccc(CSC(N)=Nc2ccccc2)cc1C,3%
12,CCCCCCCCCCC1CCC(=O)O1 (stereo not drawn),-2%
13,O=[N+]([O-])c1cc(CCl)ccc1CCl,2%
14,Nc1ccc2c(c1)C(=O)c1cccc(N)c1C2=O,-1%
15,CCCCCCCCCCNC(=O)OCC,-3%
16,CC1=C(C)Cc2c(O)ccc(O)c2C1,-1%
17,COc1ccc2c(c1)C(=O)c1ccccc1C2,2%
18,CCC(=O)OCCn1c2nc(=O)[nH]c(=O)c-2nc2cc(C)c(C)cc21,8%
19,O=C(OCCN1CCCCCC1)C(c1ccsc1)C1CCCCC1 (stereo not drawn),-67%
20,Oc1c(Br)cc(Br)cc1C1CCCCC1,-21%

row,Structure (SMILES),growth inhibition
1,CC1(C)[C@@H]2CC[C@]1(C)[C@H](OC(=O)CSC#N)C2,1%
2,S=C(N/N=C(/c1ccccc1)c1ccccn1)N1CCCCCC1,-3%
3,Cc1ccc2[nH]c3c(C)c4cc[n+](C)cc4c(C)c3c2c1,-6%
4,CNC(=O)OCc1c(COC(=O)NC)c(-c2ccc(-c3ccccc3)cc2)n(C)c1C,-7%
5,COc1ccccc1/C=C1\Sc2scc(-c3cccc([N+](=O)[O-])c3)[n+]2C1=O,33%
6,O=[N+]([O-])c1ccc2c(c1)C(N1CCN(CCO)CC1)Cc1ccc(F)cc1S2 (stereo not drawn),-2%
7,Cc1ccc(CCC2=CCCc3c2ccc2ccccc32)cc1,-3%
8,O=[N+]([O-])c1cccc2nccc(NCCCO)c12,1%
9,Cc1ccc(-n2cc(-c3ccc(Cl)cc3)c(C#N)c2N)cc1,-4%
10,Cc1ccc(S/N=C\c2ccccc2O)cc1,-1%
11,O=C(O)C1OC1(c1cccc(Cl)c1)c1ccccc1Cl (stereo not drawn),-18%
12,NC(=S)N/N=C\c1nccc2ccccc12,-6%
13,Clc1cccc(C(Nc2nncs2)Nc2nncs2)c1Cl,-2%
14,O=C(OCC=C1CCCC1)c1cc([N+](=O)[O-])cc([N+](=O)[O-])c1,-6%
15,O=C(Nc1ccccc1)C(=O)C(C(=O)c1ccccc1)C(c1ccccc1)c1ccccc1 (stereo not drawn),3%
16,N#CN1C2CCC1CC(=O)C2,-25%
17,COc1ccccc1C(=O)OCC1CCCN2CCCCC12 (stereo not drawn),0%
18,CCNc1nnc(CSc2nc(-c3ccccc3)c(-c3ccccc3)[nH]2)s1,-4%
19,O=C1c2ccccc2-c2n[nH]c3cccc1c23,-21%

# Same assay, conditions: S. cerevisiae wt1 strain (SPY 50644) growth inhibition; at 3.7 µM; stronger effect = higher value
row,Structure (SMILES),growth inhibition
1,CCC/C(Cl)=N\OC(=O)Nc1cccc(C(F)(F)F)c1,2%
2,[O-][n+]1c2ccc(O)cc2nc2ccc(Cl)cc21,9%
3,Clc1ccccc1C1OC1c1ccccc1Cl (stereo not drawn),-49%
4,c1ccc2c(c1)c1ncccc1c1nccnc21,4%
5,CC(=O)Nc1ccc2c(c1)C(=Nc1ccc(C(=O)O)cc1)c1ccccc1-2,6%
6,COc1ccc(OC)c2cc3ccccc3cc12,-19%
7,COc1cc(C2c3cc4c(cc3OC(NNc3ccccc3)C2C)OCO4)cc(OC)c1OC (stereo not drawn),9%
8,O=C1c2cc([N+](=O)[O-])ccc2-c2cccc(F)c21,-2%
9,CCCCCCCCCCCC(=O)N(C)C,-13%
10,CCCCCCCCCCCC1=C(O)C(=O)C=C(O)C1=O,-7%
11,Cc1ccc(CSC(N)=Nc2ccccc2)cc1C,13%
12,CCCCCCCCCCC1CCC(=O)O1 (stereo not drawn),-2%
13,O=[N+]([O-])c1cc(CCl)ccc1CCl,8%
14,Nc1ccc2c(c1)C(=O)c1cccc(N)c1C2=O,6%
15,CCCCCCCCCCNC(=O)OCC,-5%
16,CC1=C(C)Cc2c(O)ccc(O)c2C1,-3%
17,COc1ccc2c(c1)C(=O)c1ccccc1C2,1%
18,CCC(=O)OCCn1c2nc(=O)[nH]c(=O)c-2nc2cc(C)c(C)cc21,-4%
19,O=C(OCCN1CCCCCC1)C(c1ccsc1)C1CCCCC1 (stereo not drawn),13%
20,Oc1c(Br)cc(Br)cc1C1CCCCC1,-12%

row,Structure (SMILES),growth inhibition
1,CC1(C)[C@@H]2CC[C@]1(C)[C@H](OC(=O)CSC#N)C2,4%
2,S=C(N/N=C(/c1ccccc1)c1ccccn1)N1CCCCCC1,3%
3,Cc1ccc2[nH]c3c(C)c4cc[n+](C)cc4c(C)c3c2c1,-12%
4,CNC(=O)OCc1c(COC(=O)NC)c(-c2ccc(-c3ccccc3)cc2)n(C)c1C,-16%
5,COc1ccccc1/C=C1\Sc2scc(-c3cccc([N+](=O)[O-])c3)[n+]2C1=O,91% (active)
6,O=[N+]([O-])c1ccc2c(c1)C(N1CCN(CCO)CC1)Cc1ccc(F)cc1S2 (stereo not drawn),-3%
7,Cc1ccc(CCC2=CCCc3c2ccc2ccccc32)cc1,-4%
8,O=[N+]([O-])c1cccc2nccc(NCCCO)c12,0%
9,Cc1ccc(-n2cc(-c3ccc(Cl)cc3)c(C#N)c2N)cc1,-2%
10,Cc1ccc(S/N=C\c2ccccc2O)cc1,0%
11,O=C(O)C1OC1(c1cccc(Cl)c1)c1ccccc1Cl (stereo not drawn),-15%
12,NC(=S)N/N=C\c1nccc2ccccc12,-7%
13,Clc1cccc(C(Nc2nncs2)Nc2nncs2)c1Cl,-1%
14,O=C(OCC=C1CCCC1)c1cc([N+](=O)[O-])cc([N+](=O)[O-])c1,-1%
15,O=C(Nc1ccccc1)C(=O)C(C(=O)c1ccccc1)C(c1ccccc1)c1ccccc1 (stereo not drawn),5%
16,N#CN1C2CCC1CC(=O)C2,-37%
17,COc1ccccc1C(=O)OCC1CCCN2CCCCC12 (stereo not drawn),-7%
18,CCNc1nnc(CSc2nc(-c3ccccc3)c(-c3ccccc3)[nH]2)s1,-9%
19,O=C1c2ccccc2-c2n[nH]c3cccc1c23,-28%
